Experimental data as given in the supplement of paper PMC13392028.
In all, about 4,100 sequences were measured (“RBNS R-value (6-mer enrichment in protein-bound RNA vs input library)”: median about 0.99, highest 2% from about 1.4 on). The entries come from a sample that favours the highest values as a whole.

System: PfIESI-1 RRM domain (Plasmodium falciparum ortholog aa 875-1232, GST fusion)
Assay: RBNS R-value (6-mer enrichment in protein-bound RNA vs input library) (ratio); higher = stronger binding preference; the methods of the paper give 50 / 100 / 500 nM protein instead
Procedure: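 RNA Bind-n-Seq: recombinant GST-tagged IESI-1 RRM domain was incubated at room temperature with a random 40-nt in vitro transcribed RNA library at 250, 500 or 1000 nM protein. Bound RNA was pulled down on glutathione beads and sequenced. R-value is the enrichment of each 6-mer in the bound RNA relative to the input library. Each 6-mer sits inside the random 40-mer context, not as an isolated oligo. Values are replicate 1 only.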

Sequence | RBNS R-value (protein concentration: 250 nM) | RBNS R-value (protein concentration: 500 nM) | RBNS R-value (protein concentration: 1000 nM)
AGCGGC | 1.05 | 1.03 | 1.01
UUGACU | 1.07 | 1.06 | 1.05
CUUUGG | 0.959 | 0.914 | 0.962
AGGACA | 1 | 1.03 | 1.04
ACCCGA | 1.63 | 1.36 | 1.4
GAUGCC | 1.57 | 1.46 | 1.39
UUCUCC | 0.999 | 0.954 | 0.96
CUCCUU | 0.894 | 0.809 | 0.869
AGCUGU | 0.94 | 0.939 | 0.951
GAUUCG | 1.43 | 1.44 | 1.31
GAGUCA | 0.969 | 0.989 | 0.99
GUAACA | 0.845 | 0.924 | 0.87
GCGAUG | 1.37 | 1.39 | 1.28
GAUGUU | 1.47 | 1.53 | 1.31
CGGUCA | 0.933 | 0.898 | 0.979
GUAGCC | 1.03 | 0.977 | 1.02
UGAUUC | 2.44 | 2.61 | 1.97
GCUUGU | 0.92 | 0.92 | 0.939
GAUCGU | 0.85 | 0.817 | 0.886
GACUAA | 0.913 | 0.983 | 0.945
UAUGUA | 0.792 | 0.805 | 0.771

Sequence | RBNS R-value (protein concentration: 250 nM) | RBNS R-value (protein concentration: 500 nM) | RBNS R-value (protein concentration: 1000 nM)
CACCUC | 1.07 | 1 | 1.05
AAGGUA | 0.941 | 1.01 | 0.987
AGAUUU | 1.17 | 1.26 | 1.16
UUAUAA | 0.747 | 0.809 | 0.749
AGAUAA | 0.975 | 1.11 | 1.02
UGCCCG | 1.32 | 1.16 | 1.2
GAUUUC | 1.71 | 1.74 | 1.52
UGAUUA | 2.21 | 2.58 | 1.94
GCAGGU | 1.01 | 0.998 | 1.07
GACCCA | 1.15 | 1.12 | 1.14
GCAUGA | 1.41 | 1.43 | 1.27
GGGAUG | 1.12 | 1.08 | 1.09
GCACCG | 1.14 | 1.09 | 1.14
AGCGUA | 0.911 | 0.94 | 0.898
CGAUUA | 1.05 | 1.11 | 1.04
UUUUGA | 1.53 | 1.59 | 1.37
CGAUUC | 1.25 | 1.25 | 1.2
CGAUCC | 1.08 | 1.01 | 1.06
GGGGUG | 1.1 | 1.02 | 1.07
CAUUCC | 1.04 | 0.997 | 1.05
GCACGA | 1.08 | 1.09 | 1.1

Sequence | RBNS R-value (protein concentration: 250 nM) | RBNS R-value (protein concentration: 500 nM) | RBNS R-value (protein concentration: 1000 nM)
ACACCA | 1.16 | 1.1 | 1.1
UGAUUG | 2.38 | 2.42 | 1.85
CAUUAC | 0.794 | 0.766 | 0.761
GGGAGU | 1.1 | 1.05 | 1.09
GGAUUU | 1.03 | 1.02 | 1.02
CCCGGU | 1.22 | 1.12 | 1.21
AAUCAA | 0.817 | 0.94 | 0.899
AGAGAG | 1.19 | 1.25 | 1.24
GCCAUA | 0.918 | 0.859 | 0.881
GAACUG | 1.07 | 1.11 | 1.11
GGAUUG | 1.02 | 1.02 | 1.02
UGAGAA | 1.33 | 1.39 | 1.34
GAGUGC | 1.09 | 1.01 | 1.04
UGAUCA | 1.2 | 1.26 | 1.17
CGAGAG | 1.29 | 1.22 | 1.27
AAACGG | 1.06 | 1.07 | 1.08
UGAUGU | 2.5 | 2.78 | 2.1
UGAUCC | 1.38 | 1.38 | 1.26
CAUUCG | 1.02 | 0.992 | 1.04
